Results on ten compounds are retold here after article PMC7826789 (International Journal of Molecular Sciences, 2021).

Some test systems named below: MST1R; MST4; MTOR; MUSK; MYLK2; MYLK4; MYLK; MYO3A; MYO3B; NEK10; NEK11; NEK1; NEK2.
Details in all cases: Compound Concentration (nM):1000
For the next test, the system named is T1, MRCKA.
T1 construct: gene CDC42BPA

The test system of the next test is T2, MRCKB.
T2 construct: gene CDC42BPB

The test system of a further test is T3, MST1.
T3 construct: gene STK4

The next test has as its system T4, MST2.
T4 construct: gene STK3

For another test, the system named is T5, MST3.
T5 construct: gene STK24

The next test has as its system T6, NDR1.
T6 construct: gene STK38

The test system of the next test is T7, NDR2.
T7 construct: gene STK38L
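Also: KINOMEscan scanMAX binding as percent activity remaining versus control; lower means stronger binding.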

For `C[C@@H](Oc1cc(-n2cnc3ccc(OC4CCN(C)CC4)cc32)sc1C(N)=O)c1ccccc1Cl` [GSK579289A], the “Percent Control” value in the test on MRCKA is 100%; in the test with MRCKB it was 88%; with MST1R, 100%; with MST1, 77%; in the test with MST2, 24%; in the test with MST3, 84%. In addition, the “Percent Control” value in the test on MST4 is 59%; in the test on MTOR, 95%; in the test on MUSK it was 85%; with MYLK2, 48%; in the test with MYLK4 it was 62%; with MYLK it was 81%. The “Percent Control” value is 74% in the test on MYO3A; 87% in the test with MYO3B; 98% in the test with NDR1; 88% in the test with NDR2; 92% with NEK10; 100% in the test on NEK11. In addition, the “Percent Control” value in the test with NEK1 is 60%; in the test with NEK2, 9.5%.
In the case of `Cc1cc(O)cc(C)c1/C=C/c1cncc(C(N)=O)c1` [GW435821X], the “Percent Control” value with MRCKA, with MRCKB, in the test with MST1R, in the test on MST1, in the test with MST2 and in the test with MST3 was 100% throughout. The “Percent Control” value was 69% in the test on MST4; 100% in the test on MTOR; 100% in the test on MUSK; 100% in the test on MYLK2; 100% with MYLK4; 97% in the test on MYLK. Besides, the “Percent Control” value in the test on MYO3A is 100%; in the test with MYO3B, 100%; with NDR1 it was 99%; in the test on NDR2, 100%; with NEK10, 100%; in the test with NEK11, 100%. Also, the “Percent Control” value with NEK1 and in the test on NEK2 was 100% each time.
`CN(C)CCNC(=O)Nc1ccc(N(C)c2ccnc(Nc3ccc(CS(C)(=O)=O)cc3)n2)cc1.Cl` [GW830900A]: the “Percent Control” value with MRCKA was 95%; with MRCKB, 96%; in the test with MST1R, 100%; with MST1, 100%; in the test with MST2 it was 100%; in the test on MST3, 91%. The “Percent Control” value is 66% in the test with MST4; 97% in the test on MTOR; 78% in the test on MUSK; 100% in the test on MYLK2; 100% in the test on MYLK4; 100% with MYLK. Moreover, the “Percent Control” value is 99% in the test with MYO3A; 92% with MYO3B; 86% in the test on NDR1; 100% in the test with NDR2; 87% in the test on NEK10; 100% with NEK11. The “Percent Control” value was 92% with NEK1 and 90% in the test with NEK2.
With `COc1cc2ncn(-c3cc(O[C@H](C)c4ccccc4Cl)c(C(N)=O)s3)c2cc1OC` [GSK237701A], the “Percent Control” value in the test with MRCKA was 89%; in the test on MRCKB it was 96%; in the test on MST1R, 94%; in the test on MST1 it was 43%; in the test with MST2, 0%; with MST3, 93%. In addition, the “Percent Control” value in the test on MST4 was 91%; in the test on MTOR, 100%; in the test with MUSK, 89%; in the test with MYLK2, 45%; with MYLK4, 45%; with MYLK it was 94%. Moreover, the “Percent Control” value with MYO3A is 100%; with MYO3B, 100%; in the test with NDR1, 84%; in the test on NDR2 it was 100%; in the test on NEK10 it was 95%; with NEK11, 78%. Moreover, the “Percent Control” value was 51% in the test with NEK1 and 3.7% with NEK2.
In the case of `Cl.c1ccc(Cc2nc3ccc(Nc4ncnc5ccccc45)cc3[nH]2)cc1` [GR269666A], the “Percent Control” value in the test with MRCKA, in the test with MRCKB, in the test with MST1R, in the test on MST1, in the test on MST2 and in the test with MST3 was 100% each time. The “Percent Control” value in the test on MST4, in the test on MTOR, with MUSK, with MYLK2, in the test with MYLK4 and with MYLK was 100% throughout. In addition, the “Percent Control” value with MYO3A, in the test on MYO3B, in the test on NDR1, in the test with NDR2, in the test on NEK10 and with NEK11 was 100% each time. Also, the “Percent Control” value was 99% in the test with NEK1 and 100% in the test with NEK2.
For the compound `COc1ccc(COc2ccc(Cc3cnc(N)nc3N)cc2OC)cc1` [GW632580X], the “Percent Control” value in the test on MRCKA was 100%; in the test with MRCKB it was 100%; in the test with MST1R it was 100%; in the test with MST1, 85%; with MST2, 73%; in the test on MST3, 97%. Also, the “Percent Control” value was 90% in the test with MST4; 96% in the test with MTOR; 100% in the test on MUSK; 100% with MYLK2; 100% with MYLK4; 100% in the test on MYLK. Moreover, the “Percent Control” value was 92% with MYO3A; 100% in the test with MYO3B; 93% in the test on NDR1; 86% in the test with NDR2; 95% with NEK10; 100% with NEK11. For the same compound, the entries for the “Percent Control” value in the test on NEK1 and with NEK2 were 100% and 84%, respectively.
In the case of `Cl.O=C(Nc1ccc(Oc2ccc3[nH]c(NC(=O)c4ccccc4)nc3c2)cc1)Nc1cc(C(F)(F)F)ccc1F` [GW709042A], the “Percent Control” value in the test on MRCKA was 85%; with MRCKB it was 90%; in the test with MST1R it was 100%; in the test with MST1, 73%; with MST2, 100%; with MST3, 100%. Besides, the “Percent Control” value is 69% in the test on MST4; 82% with MTOR; 19% in the test with MUSK; 91% in the test with MYLK2; 100% with MYLK4; 99% in the test with MYLK. For the same compound, the “Percent Control” value in the test on MYO3A, in the test on MYO3B, with NDR1, in the test with NDR2, in the test with NEK10 and in the test with NEK11 was 100% in each case. The “Percent Control” value in the test on NEK1 was 89%; in the test with NEK2, 100%.
As to `CC1=C(C(=O)Nc2ccc3[nH]ncc3c2)C(c2ccc3ccccc3c2)CC(=O)N1` (centres unmarked) [GSK270822A], the “Percent Control” value is 100% with MRCKA; 85% with MRCKB; 46% with MST1R; 93% in the test with MST1; 73% in the test on MST2; 90% in the test with MST3. Further, the “Percent Control” value is 53% in the test on MST4; 100% in the test on MTOR; 95% in the test with MUSK; 100% in the test with MYLK2; 78% in the test on MYLK4; 93% in the test with MYLK. Further, the “Percent Control” value in the test with MYO3A is 90%; in the test with MYO3B, 100%; with NDR1, 28%; with NDR2 it was 61%; in the test on NEK10 it was 65%; in the test on NEK11 it was 81%. Also, the “Percent Control” value in the test with NEK1 was 87%; in the test on NEK2, 85%.
Take `COc1cc(N2CCN(C(C)C)CC2)ccc1Nc1nc(Nc2ccc(F)cc2C(=O)NC[C@@H](O)CO)c2cc[nH]c2n1` [GSK1392956A]: the “Percent Control” value was 100% with MRCKA; 100% in the test on MRCKB; 100% in the test with MST1R; 100% with MST1; 92% in the test on MST2; 90% in the test with MST3. For the same compound, the “Percent Control” value in the test with MST4 is 94%; with MTOR it was 100%; in the test on MUSK, 100%; with MYLK2 it was 100%; with MYLK4, 82%; in the test on MYLK, 0.3%. For the same compound, the “Percent Control” value in the test on MYO3A is 88%; in the test on MYO3B, 100%; in the test on NDR1, 99%; in the test on NDR2, 91%; with NEK10, 34%; in the test on NEK11, 100%. Besides, the “Percent Control” value with NEK1 was 82%; in the test with NEK2, 99%.
On to `NS(=O)(=O)c1ccc(Nc2ncc(-c3ccccc3)o2)cc1` [GW572399X], for which the “Percent Control” value in the test with MRCKA, in the test with MRCKB, with MST1R, in the test with MST1, in the test on MST2 and in the test with MST3 was 100% each time. The “Percent Control” value with MST4 is 65%; in the test on MTOR, 88%; with MUSK, 100%; with MYLK2, 100%; in the test on MYLK4, 81%; with MYLK it was 100%. In addition, the “Percent Control” value in the test on MYO3A was 100%; in the test on MYO3B, 100%; in the test with NDR1 it was 83%; with NDR2, 100%; in the test with NEK10 it was 100%; in the test on NEK11, 100%. Moreover, the entries for the “Percent Control” value in the test with NEK1 and with NEK2 were 84% and 100%, respectively.
